# Screens (PubChem)
# In the library only some 21% were active in any assay of this set; here they are far more common.
# Cycloheximide cs: counter-screen hit for Shiga toxin inhibitors, cycloheximide | 12% of 300,000 active | AID 2314 | cell reporter, cycloheximide protein synthesis inhibition counterscreen | max response, %; in the data active = max response mostly above about 13%, no sharp cut-off; inactive = mostly below about 14%; also: read at 38.3 µM for the half of the compounds with a filed dose; 0% is about no effect
# Shiga toxin inh: inhibitors of Shiga toxin in Vero cells | AID 2315 | 9.2% of 290,000 active | Vero cells, Shiga toxin protein synthesis inhibition reporter | inhibition, % at 38.7 µM; in the data active = inhibition mostly above about 28%, no sharp cut-off; inactive = mostly below about 43%; also: 0% is about no effect
# NS1 inh: influenza NS1 inhibition; Potency, µM (series often up to 46.1 µM), for the others: at the highest dose activity, positive = more growth; 0.4% of 270,000 active; also: potency is read from the fitted curve at half-maximal effect; actives are rising curves; nearly all actives have a fitted effect of over 50% in size
#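 Recovery from NS1-induced slow growth read by OD600 in budding yeast switched to galactose assay medium (pH 6.0, -URA) at 1:100 dilution. Compound 23 nl per well; the matching strain lacking NS1 serves as control.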
# Pf growth 96h: P. falciparum growth inhibition at 96 hours. Potency, µM (top dose mostly 28.7 µM), for the others: at the top dose activity change, negative = inhibition, actives largely listed as inhibitors. 6.9% of 320,000 active. AID 504834. P. falciparum luciferase reporter growth, 96 h; active = well fitted inhibition curve with a large enough effect; inconclusive = small, poorly fitted or top-dose-only effect, or another doubt; inactive = no such curve, though single readings can be large or run the other way; also: potency is read from the fitted curve at half-maximal effect; % is scaled to controls: 0 for no effect and ±100 for the full control effect
#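 Erythrocytes infected with luciferase-expressing P. falciparum were dispensed at 2% hematocrit and 0.05% parasitemia (final), then incubated with compounds 96 hours at 37 C in 5% CO2. Luminescence after detection reagent addition reported growth.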
# SARS PLpro yeast: inhibitors of SARS-CoV papain-like protease in yeast; S. cerevisiae expressing SARS-CoV PLpro, growth rescue; Potency, µM (highest dose often 32.9 µM), inactives show top-dose activity, positive = growth rescue, usual class: activators; 0.19% of 330,000 active; also: potency is read from the fitted curve at half-maximal effect; 0% is about no effect; nearly all actives have a fitted effect of over 55% in size
# Pf growth 48h: P. falciparum growth inhibition at 48 hours (one generation). P. falciparum luciferase growth in erythrocytes, 48 h. Potency, µM (top dose mostly 28.7 µM), without a hit: at the highest dose activity change, negative = inhibition, most hits filed as inhibitors. 5.9% of 310,000 active; active = well fitted inhibition curve with a large enough effect; inconclusive = small, poorly fitted or top-dose-only effect, or another doubt; inactive = no such curve, though single readings can be large or run the other way; also: potency is read from the fitted curve at half-maximal effect; % is scaled to controls: 0 for no effect and ±100 for the full control effect
#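 Luciferase-expressing P. falciparum in infected erythrocytes (2% hematocrit, 0.1% parasitemia final) in RPMI 1640/0.5% Albumax were exposed to compound for 48 hours at 37 C, 5% CO2; growth read as luminescence.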
# * hit, by the source's call; i = inactive; ? = inconclusive; / = no result shown; + = active, no number; [ ] = another dose, or the depositor's remark. Unless noted, calls follow the shape of the full dose curve.
SMILES,Cycloheximide cs,Shiga toxin inh,NS1 inh,Pf growth 96h,SARS PLpro yeast,Pf growth 48h
Cc1ccc(NC(=S)N2CCCCC2)cc1C,20*,43*,-3%,10%,18%,35%
Cc1cc(C)nc(SCC(=O)n2c3c(c4ccccc42)CCCC3)n1,-5,13,-4%,21%,-1%,19%
Cc1cccc(-n2c(C)cc(C)c(C#N)c2=O)c1,17*,88*,3%,-63%[5.75 µM],0%,-8%
CCOC(=O)c1ccc(NC(=O)C(C)Sc2nc(O)c(-c3ccccc3)c(=O)[nH]2)cc1 (stereo not given),1,-13,6%,1%,0%,13%
CCN(CC(=O)Nc1cccc(OC)c1)C(=O)c1cccc(S(=O)(=O)N2CCc3ccccc32)c1,/,/,/,?,-1%,12µM*
O=C(C[n+]1ccc(CCSc2ccc(F)cc2)cc1)c1ccccc1,5,-2,/,-1%,0%,-20%
O=C(Nc1ccc(S(=O)(=O)Nc2ncccn2)cc1)c1ccccc1,-4,17,20%,1.2µM*,-12%,0%
Clc1ccc(Nc2ncnc3ccc(Br)cc23)cc1,-1,71,-151%,4.1µM*,-33%,7.4µM*
O=c1c2c3c(sc2nc2sc(CN4CCOCC4)cn12)CCCC3,18*,+,1%,/,-3%,42%
COc1ccc(/C=C/C(=O)NC(=S)NNC(=O)c2cccnc2)cc1,-1,-14,-1%,?,-20%,21%
Cc1ccc(O)c(CNc2cnc3ccccc3c2)c1,11,/,-59%,0%,?,?
CSc1ccc(CNC(=O)Cn2nc(C)c3c(C)n(-c4ccc(C)cc4)nc3c2=O)cc1,1,8,-9%,2.6µM*,-2%,32%
OCC1(Cc2ccccc2C(F)(F)F)CCN(Cc2ccc3c(c2)CCO3)CC1,-2,15,5%,?,0%,12µM*
COCCN(C)Cc1cn(-c2ccc(F)cc2F)nc1-c1ccccc1C,5,5,-1%,40%,-2%,-71%
O=C(Nc1ccc2c(c1)OCCO2)c1oc2ccccc2c1NC(=O)C1CC1,3,17,/,-21%,-2%,-19%
COc1ccc(NC(=S)N(C)CC2COc3ccccc3O2)cc1 (stereo not given),24*,73*,-3%,40%,-1%,40%
CCOC(=O)C1CCCN(C/C(O)=C(\C#N)c2nc(-c3ccccc3)cs2)C1 (stereo not given),8,14,0%,13µM*,2%,28%
N=c1c2c(ncn1CCN1CCOCC1)Oc1cc(O)ccc1C2c1ccccc1 (stereo not given),-3,2,-3%,?,0%,?
CCOc1cccc(-c2nn3c(-c4cc(C)[nH]n4)nnc3s2)c1,10,15,-2%,1.7µM*,-6%,?
COc1ccc(C2CC23N=C(c2ccccc2)OC3=O)cc1 (stereo not given),-2,-3,-13%,11%,-29%,-5%
Cc1ccc(-n2nc3c(=O)n(CC(=O)NCCc4ccco4)nc(C)c3c2C)cc1,17,-15,2%,8.3µM*,6%,25%
C/C(=N\NC(=O)Cc1ccccc1Cl)c1cccnc1,25,18,-20%,1.7µM*,3%,?
COc1ccccc1N1CCN(/N=C/C=C\c2ccco2)CC1,41*,53*,-7%,281%,-8%,198%
O=C(COc1ccc(Br)cc1)NCCCNC(=O)c1ccncc1,-4,-16,2%,?,13%,?
Cc1ccc(C(C)C)c(OCc2ccc(C(=O)N/N=C/c3ccc(O)cc3O)cc2)c1,10,15,-12%,?,3.2µM*,2.6µM*
SMILES,Cycloheximide cs,Shiga toxin inh,NS1 inh,Pf growth 96h,SARS PLpro yeast,Pf growth 48h
CCOC(=O)/C=C/[C@H]1CCc2cccc(C)c2O1,/,/,/,37%,-1%,12%
Cc1cccc(NC(=O)c2cnc3ccccn3c2=O)c1,31*,22*,-7%,12µM*,-1%,188%
CC(C)(C)c1ccc(C(=O)NCC(=O)NCC(C)(C)N2CCOCC2)cc1,/,/,/,40%,5%,11%
CCn1c2ccccc2c2cc(/C=N/NC(=O)c3ccc(O)cc3)ccc21,26*,+,?,13%,0%,?
COc1ccc(CC(=O)Nc2ccc(-c3noc(-c4ccccc4OC)n3)cc2)cc1,27*,31,-8%,?,5%,/
COc1ccc(N2C(=S)NC3CS(=O)(=O)CC32)cc1 (stereo not given),5,15,0%,0%,1%,?
CCCC[C@]12Cc3cc(C#N)ccc3C(O1)c1c(cc(-c3ccccc3)oc1=O)O2,6,i,?,?,-2%[6.58 µM],?
COc1ccc(C2=NOC3(CC(=O)N(c4ccc(F)cc4)C3=O)C2)cc1 (stereo not given),-2,2,5%,?,0%,?
COC(=O)c1ccccc1OCCOc1ccccc1C(=O)OC,-3,-12,0%,0%,8%,-10%
COc1ccc(CN2CC(=O)N(c3cc(Cl)ccc3OC)C2=S)cc1OC,-4,-8,0%,-4%,0%,9.3µM*
O=C(CCSc1ccc(Cl)cc1)c1cccs1,12*,24,-14%,0%,-1%,14%
Cc1ccc(Oc2cc(-n3nc(C)cc3C)ncn2)cc1,17*,59*,-13%,72%,-9%,40%
COc1c(C)c2c(c(O)c1CC=C(C)CCC(=O)OCCN1CCOCC1)C(=O)OC2,-3,-1,/,-20%,/,9.5µM*
CCCN(c1ccccc1F)S(=O)(=O)c1c[nH]c(C(=O)OC)c1,-3,-19,-1%,?,-1%,11%
O=c1c2ccccc2nc(SCc2ccccc2Cl)n1Cc1ccccc1,-2,-3,-9%,?,2%,?
O=C(NCc1ccc(F)cc1)C1CCCN(c2cnccn2)C1 (stereo not given),-7,-16,2%,?,1%,16%
CC12CC3(C)CC(C)(C1)CC(C(=O)NCc1cccnc1)(C2)C3,-1,-22,-15%,12µM*,-2%,-17%
CCc1ccc(OCC(=O)N(C)C)c(Br)c1,5,1,0%,/,-1%,-4%
CC1(C)CC(N2CCOCC2)=CC(=[N+]2CCOCC2)C1,-2,-4,/,8.3µM*,-1%,13µM*
CCn1c(/C=C/c2c[nH]c3ccccc23)nc2ccccc2c1=O,41*,50*,4%,40%,-1%,66%
CCN(Cc1ccccc1)C(=O)c1c(-c2ccccc2Cl)noc1C,-1,-9,-13%,?,9%,?
C=CCn1c(SCc2ccc(C(=O)Nc3nccs3)cc2)nnc1-c1ccc(C)c(Cl)c1,-1,18,-4%,115%,0%,?
Clc1ccccc1/C=N/Nc1cc(N2CCOCC2)ncn1,32,33,0%,8.3µM*,0%,121%
C[C@H]1[C@H](NC(=O)C(=NOC(C)(C)C(=O)O)c2csc(N)n2)C(=O)N1S(=O)(=O)O,/,/,/,-4%,/,0%
CCOC(=O)c1cc(C)n(CCc2ccccc2)c1C,22*,27,-41%,84%,0%,?
